Rows were chosen to be rich in hits. Some 10% of all compounds tested hit in one or more screens of this group.
VP16 counter – VP16 counterscreen qHTS for inhibitors of ROR gamma transcriptional activity. Drosophila S2 Gal4-VP16 UAS-luciferase, luminescence, 20 h. Potency, µM (top dose mostly 53.6 µM), for inactives: at the highest dose activity, negative = inhibition, most hits filed as inhibitors. hit rate 3.5% among 310,000;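 also: Gal4-VP16 expression switched on by copper sulfate through the metallothionein promoter; % is scaled to controls: 0 for no effect and ±100 for the full control effect; nearly all actives have a fitted effect of over 50% in size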
MCF10A rerep – A quantitative high throughput screen for small molecules that induce DNA re-replication in MCF 10a normal breast cells; MCF 10A DNA re-replication, Hoechst nuclear intensity, 48 h; Potency, µM (doses to about 46.1 µM), inactives show at the highest dose activity, positive = re-replication, usual class: activators; hit rate 2.9% among 350,000; AID 624296, 2012; also: % of control where 0% means no effect; nearly all actives have a fitted effect of over 50% in size
RORgamma inh – qHTS for inhibitors of ROR gamma transcriptional activity | Drosophila S2 Gal4-RORgamma UAS-luciferase reporter, 20 h | Potency, µM (doses to about 53.6 µM), for the others: at the top dose activity change, negative = inhibition, most hits filed as inhibitors | hit rate 5.4% among 310,000 | AID 2551, 2010; also: % is scaled to controls: 0 for no effect and ±100 for the full control effect; nearly all actives have a fitted effect of over 60% in size
Target sequence (P51450 whole entry, looked up, the tested form may be a part): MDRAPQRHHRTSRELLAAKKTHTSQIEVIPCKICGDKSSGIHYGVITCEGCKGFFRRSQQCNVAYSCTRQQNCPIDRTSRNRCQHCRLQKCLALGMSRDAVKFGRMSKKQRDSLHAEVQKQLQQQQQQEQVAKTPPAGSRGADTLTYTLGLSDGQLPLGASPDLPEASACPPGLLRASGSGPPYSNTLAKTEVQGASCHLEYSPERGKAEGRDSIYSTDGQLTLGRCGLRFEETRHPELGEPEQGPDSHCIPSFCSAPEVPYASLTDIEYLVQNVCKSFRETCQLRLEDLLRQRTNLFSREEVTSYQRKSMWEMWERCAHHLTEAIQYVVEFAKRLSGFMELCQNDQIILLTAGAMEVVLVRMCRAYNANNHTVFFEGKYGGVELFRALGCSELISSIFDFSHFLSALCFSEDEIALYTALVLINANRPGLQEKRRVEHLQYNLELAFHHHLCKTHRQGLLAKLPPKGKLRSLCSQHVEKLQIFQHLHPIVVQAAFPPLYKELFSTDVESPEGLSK
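Using a luciferase readout, inhibitors were identified by reduced reporter activity in Drosophila cells coexpressing a copper-inducible Gal4–ROR gamma fusion and UAS-driven Photinus luciferase, incubated 20 hr after 700 uM copper sulfate.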
SW480 rereplic – A quantitative high throughput screen for small molecules that induce DNA re-replication in SW480 colon adenocarcinoma cells. AID 624297, 2012. SW480 DNA re-replication, Hoechst DNA content imaging, 48 h. Potency, µM (doses to about 46.1 µM), inactives show at the top dose re-replication activation, most hits filed as activators. hit rate 1.8% among 340,000; also: % of control where 0% means no effect; nearly all actives have a fitted effect of over 55% in size
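SW480 cells exposed to compounds for 48 hr at 37 C, 5% CO2, then Hoechst-stained 40 min. Nuclear DNA content imaged by fluorescence scanning (405 nm excitation, 500-530 nm emission); re-replication scored as increased high-intensity nuclei.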
KB-3-1 cytotox – qHTS assay for MDR1-selective chemotherapeutics: Primary screen using the parental adenocarcinoma cell KB-3-1 | hit rate 1.4% among 400,000 | AID 1347075, 2019 | KB-3-1 viability, CellTiter-Glo ATP luminescence, 72 h | Potency, µM (titrated, usually from 46.1 µM), usual class: cytotoxic; also: % is scaled to controls: 0 for no effect and ±100 for the full control effect; nearly all actives have a fitted effect of over 60% in size
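72 h, 37 °C compound treatment of KB-3-1 parental cells; CellTiter-Glo added, 10 min, luminescence read. Data corrected against DMSO-only plates and normalized before curve fitting.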
KB-V1 cytotox – qHTS assay for MDR1-selective chemotherapeutics: Primary screen using the drug-selected MDR subline cells KB-V1 | AID 1347076, 2019 | Potency, µM (titrated, usually from 46.1 µM), usual class: cytotoxic | KB-V1 MDR cells viability, CellTiter-Glo, 72 h | hit rate 3.4% among 400,000; also: % is scaled to controls: 0 for no effect and ±100 for the full control effect; nearly all actives have a fitted effect of over 60% in size
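Following 72 h at 37 degrees C with compound, KB-V1 cell viability was read by CellTiter-Glo luminescence, medium being phenol-red-free DMEM plus 10% FBS; concentration-response parameters came from normalized, curve-fitted qHTS data.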
* marks the source's active call; other numbers are inactive results; i = inactive; u = inconclusive; x = not tested or not shown; [ ] = remark or other dose. Calls follow the shape of the dose curve; as a rule, active = well fitted curve in the direction sought with a large enough effect; inconclusive = small, poorly fitted or top-dose-only effect, or another doubt; inactive = no such curve, though single readings can be large; an effect the other way counts as inactive or inconclusive. Potency is read from the fitted curve at half-maximal effect.

SMILES	VP16 counter	MCF10A rerep	RORgamma inh	SW480 rereplic	KB-3-1 cytotox	KB-V1 cytotox
Cc1cc(C)c(S(N)(=O)=O)c(C)c1-n1cnnn1	3.3%	18.9%	8.91µM*	-0.8%	i	i
O=C(CN1C(=O)CC(c2ccccc2)Sc2ccccc21)Nc1cccc(Cl)c1 (stereo not drawn)	x	x	x	x	u	20.6µM*
CCOC(=O)c1sc(NC(=S)NC(=O)c2ccccc2Cl)c(C(=O)OCC)c1C	-5.0%[0.365 µM]	3.4%	-40.8%	-3.5%	i	i
CCOC(=O)N1C(=O)[C@](c2ccc(Cl)cc2)(C(C)C)N1C(=O)OCC	-16.0%	u	-37.2%	u	i	i
COc1ccccc1CNC(=O)c1cccn1-c1nnc(N2CCCC2)s1	x	x	x	x	i	i
CCOC(=O)c1cccc(NC(=O)c2cc3c(=O)n(C)c4ccccc4c3n2C)c1	x	x	x	x	i	i
COC(=O)c1sccc1N/N=C/c1ccc(OC)c(OC)c1OC	-7.1%	23.1µM*	u	10.9%	i	u
O=C(CC1Oc2ccccc2NC1=O)NCc1ccccc1 (stereo not drawn)	-16.1%	30.2%	-9.9%	-0.2%	i	i
O=C(O)[C@H](Cc1c[nH]c2ccccc12)N1C(=O)C2=CCCC=C2C1=O	4.1%	x	-7.7%	x	x	x
CC(C)c1ccc(OCC(=O)NNC(=S)NC(=O)c2cccs2)c(Br)c1	-0.5%	u	13.4%	-13.7%	u	u
COc1ccc(CN2CCN(C(=O)c3cccc4ccccc34)CC2)cc1OC	0.1%	0.651µM*	8.3%	6.51µM*	i	i
Cc1cc(=O)cc2oc3cc(N)c(-c4c(C)cc(O)cc4O)c(C)c3nc1-2	-25.5%	x	-41.3%	x	x	x
CC1=NN(C(=O)c2cccc(Cn3nc(C)c([N+](=O)[O-])c3C)c2)C(O)(C(F)(F)F)C1 (stereo not drawn)	7.08µM*	5.8µM*	3.16µM*	u	i	u
COCc1cc(C)nc(SCC(=O)Nc2ccccc2N2CCOCC2)c1C#N	-1.9%	20.6µM*	-20.6%	u	i	i
COc1ccc(CCC(=O)Nc2ccc(C)c([N+](=O)[O-])c2)cc1	-15.2%	18.8%	-0.4%	13.6%	i	20.6µM*
O=C(/C=C/c1cccc([N+](=O)[O-])c1)N1CCN(c2ccc(F)cc2)CC1	-0.3%	0.6%	u	17.1%	i	20.6µM*
CCc1nc(SCC(=O)Nc2ccccc2Cl)n[nH]1	8.0%	-4.5%	15.2%	9.2µM*	i	i
CC1=NN(C(=O)c2ccc(C)cc2)C(O)(C(F)(F)OC(F)(F)F)C1 (stereo not drawn)	11.2µM*	u	6.31µM*	-12.2%	u	i
Cc1noc(C)c1-c1nccc(N2CCNCC2)n1	3.4%	x	-11.8%	x	x	x
O=C(/C=C/c1cccnc1)c1ccc(O)cc1	-87.8%	u	12.6µM*	20.6µM*	u	u
Cc1[nH]n(C(N)=S)c(=O)c1N=Nc1cc(C(F)(F)F)ccc1Cl	u	u	0.562µM*	-4.0%	i	u
Cc1ccc(CNC(=O)CCS(=O)(=O)c2ccc3c(c2)CC(C)N3C(=O)C2CC2)cc1 (stereo not drawn)	-0.6%	10.3µM*	-1.7%	u	20.6µM*	i
CCCC1C(=O)Nc2ccccc2N1C(=O)c1ccc(C(C)(C)C)cc1 (stereo not drawn)	u	25.9µM*	0.1%	u	i	i
CC(C)(C)C(=O)Nc1ccc(NC(=O)c2ccco2)nc1	0.562µM*	4.9%	0.199µM*	-1.2%	i	i
CCC1(C)Cc2ccccc2-c2nc(-c3ccccc3)oc(=O)c21 (stereo not drawn)	2.1%	u	-14.2%	6.3%	u	16.4µM*
SMILES	VP16 counter	MCF10A rerep	RORgamma inh	SW480 rereplic	KB-3-1 cytotox	KB-V1 cytotox
O=C(c1ccccc1)N1N=C(c2ccccc2)CC1(O)C(F)(F)F (stereo not drawn)	-17.8%	11.9%	-23.8%	-14.0%	i	i
CCOC(=O)C1CCCN(Cc2nc(N)nc(Nc3ccc(Cl)cc3)n2)C1 (stereo not drawn)	u	25.3%	12.6µM*	0.6%	i	u
COc1ccc(/C=N/Nc2nccnc2Cl)c(OC)c1	u	3.0%	u	5.2%	i	i
CCN(C(=O)COC(=O)c1c(C)nn(-c2ccccc2)c1C)C1CCS(=O)(=O)C1 (stereo not drawn)	-11.4%	-17.1%	4.6%	2.8%	i	i
CCC(C)(C)NC(=O)C(c1sccc1C)N(Cc1ccco1)C(=O)c1csnn1 (stereo not drawn)	-13.7%	5.2%	18.4%	-8.1%	i	i
COc1ccc(N/C=C2\CCc3ccccc3C2=O)cc1	u	u	8.91µM*	u	u	i
Cc1noc(C)c1-c1nc(N2CCN(C)CC2)c2ccccc2n1	-6.8%	x	-34.7%	x	x	x
O=c1c2ccccc2nc(-c2ccco2)n1CCCn1ccnc1	-5.5%	-7.9%	-8.1%	-3.1%	i	8.2µM*
COc1ccc(C(NC(C)=O)c2ccc3cccnc3c2O)c(OC)c1 (stereo not drawn)	4.47µM*	13.4%	u	2.91µM*	7.31µM*	u
CCc1ccc(CN(C(=O)c2ccc(OC)cc2)C2CCS(=O)(=O)C2)cc1 (stereo not drawn)	x	x	x	x	i	i
COc1cccc(C(=O)N(Cc2ccco2)c2ccccn2)c1	x	x	x	x	i	i
O=C(Nc1ccccn1)c1ccc(S(=O)(=O)N2CCCC2)cc1	x	u	x	39.4%	i	i
CCn1c(SCC(=O)Nc2ccccc2N2CCOCC2)nnc1-c1ccccc1	-6.6%	16.1%	0.0%	-2.9%	i	18.4µM*
COc1cccc(/C=N/NC(=O)C(C)Cn2cnc3ccccc32)c1 (stereo not drawn)	2.4%	2.5%	u	-0.9%	i	i
Cc1ccccc1CN1CCN(C(=O)[C@H]2O[C@@H](n3cnc4c(N)ncnc43)[C@H](O)[C@@H]2O)CC1	x	x	x	x	i	i
CCCCS/C(N)=N/N=C/c1ccccc1O	1.12µM*	u	0.631µM*	u	i	i
O=C(O)c1ccc(/C=N/NC(=O)c2ccc3c(c2)OCCO3)cc1	-26.5%	u	u	-10.0%	i	i
CC(C)CN1CCC2(CC1)CCN(C(=O)c1cccc(F)c1)CC2	-2.6%	x	-1.9%	x	x	x

Source: PubChem BioAssay (National Center for Advancing Translational Sciences (NCATS))
